Experimental findings from PubChem BioAssay (NCATS) are described below.

Molecules are shown by their SMILES. “And” between values parts separate entries of the source, which are not always exact repeats. Equal entries are not always repeated. Inconclusive results are not listed. Some structures have more than one record in an assay (separate samples or runs), and their calls can disagree. The source made the active and inactive calls. Unless noted, the call rests on the fitted dose curve; in most records, active means well fitted curve in the direction sought with a large enough effect; inconclusive means small, poorly fitted or top-dose-only effect, or another doubt; inactive means no such curve, though single readings can be large; an effect the other way counts as inactive or inconclusive.

Assay [1] can be described thus: AP1 Signaling Pathway (AID 357; active means well fitted curve in either direction with a large enough effect, not every such curve was filed as active; further: on the % scale 0 is the no-effect control and ±100 the full control effect). The conditions noted are these: ME-180 AP-1-bla reporter, EGF-induced, beta-lactamase ratio, 5 h; at 7.69 µM (top of the series) unless noted. The method in brief: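 AP-1-bla ME-180 cells with beta-lactamase reporter under AP-1 response element, stimulated with EC50 EGF; compounds titrated, 5 hours at 37 degrees Celsius. CCF4 read at 460/530 nm ratio; positive and negative modulators judged by AC50.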

The target in assay [2] is Cytochrome P450 1A2 (Homo sapiens) (UniProt P05177). The assay is described as follows: p450-cyp1a2 (AID 410; calls by dose curve; further: potency means the concentration at half of the fitted maximal effect;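 on activity change, negative = inhibition: -100% = full effect of reference inhibitor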). The method in brief:
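20nM CYP1A2 with 100uM Luciferin-ME (at Km) in 100mM KPO4; compound preincubated 10 min, NADPH regeneration added, 60 min at room temperature. Luciferin quantified by luminescence after detection reagent; normalized to 57 uM furafylline.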

Assay [3] in a line: NFAT Signaling Pathway (AID 444; active means well fitted curve in either direction with a large enough effect, not every such curve was filed as active;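 further: carbachol stimulus at about its EC50 of 1 µM final; on the % scale 0 is the no-effect control and ±100 the full control effect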). The conditions noted are these: Jurkat NFAT-bla M1, carbachol, beta-lactamase ratio, 5 h; at 7.69 µM (top of the series) unless noted. The method in brief:
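Jurkat cells with NFAT-driven β-lactamase reporter and co-expressed M1 receptor, stimulated with carbachol (final 1 uM, ~EC50), compound titration, 5 h at 37 °C. CCF4 loaded 1 h at RT; 460/530 nm ratio gave %activity and AC50.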

Assay [4] in a line: Stat Signaling Pathway (AID 446; active means well fitted curve in either direction with a large enough effect, not every such curve was filed as active;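 further: ME-180 cervical cancer cells given 40 pM IL-6 alongside compound; SIE-controlled beta-lactamase reporter measured as 460/530 nm FRET emission ratio; on the % scale 0 is the no-effect control and ±100 the full control effect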). The note with it: ME-180 (cervical carcinoma) SIE beta-lactamase reporter, IL-6 stimulated, 5 h; at 7.69 µM (top of the series) unless noted. The method in brief:
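IL-6/STAT signaling read in ME-180 cells via an SIE beta-lactamase reporter. Stimulus was 40 pM IL-6 (its AC50) for 5 hrs, so both activation and inhibition register.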

Assay [5] deals with Glucocorticoid receptor (Homo sapiens) (UniProt P04150). The assay is described as follows: GR-GFP Redistribution (AID 450;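 active means compounds whose dose series gives a full or clear partial fitted curve of increased nuclear translocation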; further: potency means the concentration at half of the fitted maximal effect). The note with it: U2OS GR-GFP nuclear translocation, laser cytometry, 2 h.
Assay [6] has the same target. Description: GR-EFC Redistribution (AID 451; calls by dose curve; further: potency means the concentration at half of the fitted maximal effect). The note with it: CHO-K1 GR-EFC translocation, beta-gal luminescence, 2 h. The method in brief: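 CHO-K1 cells expressing nuclear EA and GR-ED fragments of b-gal; compounds titrated up to 46 uM final, 2 h at 37 C. GR nuclear translocation read as complemented b-gal luminescence after 1 h RT detection.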
The target of assay [7] is Mitogen-activated protein kinase 10 (Mus musculus) (UniProt Q61831). The assay is described as follows: JNK3 AlphaScreen Assay (AID 530; active means well fitted curve in either direction with a large enough effect, not every such curve was filed as active;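 further: kinase came from lysate of stimulated human HepG2 cells; signal reports phosphorylation of biotinylated GST-cJun 1-79 at Ser73 with 10 µM ATP; on the % scale 0 is the no-effect control and ±100 the full control effect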). The method in brief:
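Pre-activated (IL-1β/TNFα) JNK3 in HepG2 lysates phosphorylates biotin-GST-cJun(1-79), 10 uM ATP; anti-phospho-cJun(Ser73) AlphaScreen read at room temperature, pH 7.6 Tris buffer. Compounds pre-incubated 15 min as titrations.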
For orientation: In Alpha technology, singlet oxygen from a donor bead excites a nearby acceptor bead.

Assay [8] has as its target 3',5'-cyclic-AMP phosphodiesterase 4B (Homo sapiens) (UniProt Q07343). The assay is described as follows: qHTS Assay for Inhibitors of PDE-IV (AID 607; active means well fitted activation curve with a large enough effect in the main read-out, with a control signal flat, not every such curve was filed as active; further: % of control where 0% means no effect). The method in brief:
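Live HEK293 cells with a modified cyclic nucleotide-gated (CNG) channel report intracellular cAMP via membrane-potential dye fluorescence (ex 535/em 590 nm). Endogenous PDE-IV was targeted. Compounds were tested at up to 22.9 uM final; RO 20-1724 100 uM served as control.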

For assay [9], the target named is Guanine nucleotide-binding protein G(i) subunit alpha-1 (Homo sapiens) (UniProt P63096). Description: qHTS Assay for Inhibitors of RGS12 GoLoco Motif Activity (Green Fluorophore) (AID 879).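 Further: 0% = labeled peptide with Gαi1 and full inhibition = labeled peptide alone without protein; negative values mean loss of peptide binding seen as reduced polarization.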 The method in brief:
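Fluorescence polarization assay: 50 nM Gαi1 with 10 nM FITC-labeled RGS12 GoLoco peptide in 10 mM Tris pH 7.5, 150 mM NaCl, 0.1 mM GDP, 0.05% NP40, 10 min at room temperature with compound.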
A general note: qHTS replaces the single test concentration by a dilution series.

The target of assay [10] is Cytochrome P450 2C9 (Homo sapiens) (UniProt P11712). Description: qHTS Assay for Inhibitors and Substrates of Cytochrome P450 2C9 (AID 883). Further: potency means the concentration at half of the fitted maximal effect; nearly all actives have a fitted effect of over 60% in size. The method in brief:
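10nM CYP2C9 + 100uM Luciferin-H (=KM), 25mM KPO4; cpd 10 min 37C; NADPH regen, 60 min 37C; stop/detect with P450 Glo-Buffer 20 min; luminescence. Norm. to 57uM sulphaphenazole as full inhibition.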

The nature of assay [11]: qHTS Assay for Identification of Small Molecule Agonists for Thrombopoietin (TPO) Signaling Pathway (AID 917). Further: on the % scale 0 is the no-effect control and ±100 the full control effect. The method in brief:
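Murine Ba/F3 cells expressing human TPO receptor and GPIIb-promoter luciferase, IL-3-starved overnight, given compound plus TPO at 26 pM (EC50). After 24 h at 37 C, 5% CO2, luminescence read.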

Assay [12] has as its target Muscarinic acetylcholine receptor M1 (Rattus norvegicus) (UniProt P08482). Description: qHTS Assay for Antagonists of Acetylcholine Muscarinic M1 Receptor: Kinetic Measurement of Intracellular Calcium Response (AID 943). Further: nearly all actives have a fitted effect of over 75% in size. The method in brief: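 CHO cells expressing rat M1 receptor, Fluo-4 loaded, preincubated 10 min with compound, then stimulated with EC80 carbachol (100 nM final). Kinetic calcium fluorescence over 4 min; response taken as peak over basal signal.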

The target is the same in assay [13]. The assay is described as follows: qHTS Assay for Antagonists of Acetylcholine Muscarinic M1 Receptor: Measurement of IP-One Response (AID 944). Further: nearly all actives have a fitted effect of over 75% in size. The method in brief:
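CHO cells stably expressing rat M1, pretreated 10 min with compound, then stimulated 30 min with carbachol at EC80 (200 nM) in LiCl-containing buffer pH 7.4; IP1 accumulation read by HTRF competition (665/620 nm).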

Assay [14] deals with Pyruvate kinase (Leishmania mexicana) (UniProt Q27686). The assay is described as follows: qHTS Validation Assay for Inhibitors of Leishmania Mexicana Pyruvate Kinase (AID 945).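 Further: 0% = DMSO only neutral control wells.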 The method in brief:
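Luminescent ATP detection (PKLight) after a 1 h room-temperature reaction of 0.2 nM LmPYK E451W mutant with 0.5 mM PEP and 0.1 mM ADP at pH 7.2. Activity is normalized to DMSO-only control wells.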

The target of assay [15] is Pyruvate kinase PKM (Homo sapiens) (UniProt P14618). The assay is described as follows: qHTS Assay for Activators of Human Muscle Pyruvate Kinase (AID 954; active means well fitted curve in the direction sought with a large enough effect, not every such curve was filed as active;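 further: 0% = uninhibited enzyme and -100% = no enzyme or full thiadiazolimine inhibition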). The method in brief:
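Enzyme was run at intermediate activity so both inhibitors and activators could be detected. ATP formed from ADP and PEP by 0.1 nM human PKM2 during a 1 h room-temperature incubation was quantified by coupled luciferase luminescence.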

Assay [16] concerns the target Alpha-galactosidase A (Homo sapiens) (UniProt P06280). The assay is described as follows: Counterscreen for Glucocerebrosidase Inhibitors: qHTS Assay for Human alpha-Galactosidase at pH 4.5 (AID 992). Further: 0% is about no effect. The method in brief: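 Read-out is 4-methylumbelliferone fluorescence (365 nm excitation, 440 nm emission) after a pH 10 NaOH/glycine stop. Reactions held 2 nM enzyme and 80 uM substrate at pH 4.5 for 20 min at room temperature.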

The target in assay [17] is alpha-glucosidase (Oryza sativa, rice) (UniProt Q653V4). The assay is described as follows: Counterscreen for Glucocerebrosidase Inhibitors: qHTS Assay for Rice alpha-Glucosidase at pH 5.0 (AID 997).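 Further: 0% = full activity with enzyme and -100% = basal without enzyme.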 The method in brief: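 Rice alpha-glucosidase (4 nM final) with 400 uM 4-methylumbelliferyl-alpha-D-glucopyranoside in citrate buffer pH 5.0, 20 min at room temperature, stopped at pH 10; fluorescence 365/440 nm, compounds 0.7 nM–77 uM, AC50 from Hill fits.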

Assay [18] in a line: qHTS Assay for Lipid Storage Modulators (AID 1519; calls by dose curve). The note with it: Drosophila S3 cells, BODIPY lipid droplet/cell ratio, laser cytometry, cells loaded with oleic acid; for activity change, negative = inhibition: at 57.5 µM (top of the series). The method in brief: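 Cells seeded at 5,000 per well were treated with compounds over a concentration series and loaded with oleic acid (400 uM, as added). Lipid droplet fluorescence (488 nm excitation, 500-530 nm channel) was read by laser-scanning cytometry and normalized to 20 uM Triacsin C.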

Assay [19] addresses Cytochrome P450 3A4 (Homo sapiens) (UniProt P08684). The assay is described as follows: qHTS Assay for Inhibitors and Substrates of Cytochrome P450 3A4 (AID 884). Further: potency means the concentration at half of the fitted maximal effect; nearly all actives have a fitted effect of over 50% in size. The method in brief:
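20 nM human CYP3A4 with 25 uM Luciferin-PPXE (at KM) in 200 mM KPO4, preincubated 10 min with compound; NADPH regeneration started a 60 min RT reaction. Luciferin detected by luminescence, normalized to 57 uM ketoconazole as full inhibition.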

For assay [20] the target is unchanged. Description: qHTS Assay for Activators of Cytochrome P450 3A4 (AID 885). Further: nearly all actives have a fitted effect of over 65% in size. The method in brief:
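Quantitative HTS format: compounds preincubated with 20nM human CYP3A4 and Luciferin-PPXE substrate at KM, reaction started by NADPH regeneration, stopped after 60 min, luciferase luminescence read 20 min later.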

Assay [21] can be described thus: Confirmation and Secondary Assay for Modulators of Hemoglobin Beta Chain Splicing at IVS2 654 locus (AID 910).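 Further: HeLa cells stably carrying EGFP split by mutant beta-globin IVS2-654 intron; % of control where 0% means no effect.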 The method in brief:
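HeLa cells stably expressing EGFP interrupted by β-globin IVS2-654 intron, seeded overnight in Opti-MEM/2% FCS, then treated 2 days at 37 °C. Restored splicing read as total peak GFP intensity per well by laser scanning cytometry (488 nm excitation, 500–520 nm emission); 500 nM antisense PNA as control.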

Where [22] appears, read: measured here: cell count channel max response.
Where [23] appears, read: measured here: lipid channel max response.

Sequence of Glucocorticoid receptor (Homo sapiens) (P04150 whole entry, looked up, the tested form may be a part): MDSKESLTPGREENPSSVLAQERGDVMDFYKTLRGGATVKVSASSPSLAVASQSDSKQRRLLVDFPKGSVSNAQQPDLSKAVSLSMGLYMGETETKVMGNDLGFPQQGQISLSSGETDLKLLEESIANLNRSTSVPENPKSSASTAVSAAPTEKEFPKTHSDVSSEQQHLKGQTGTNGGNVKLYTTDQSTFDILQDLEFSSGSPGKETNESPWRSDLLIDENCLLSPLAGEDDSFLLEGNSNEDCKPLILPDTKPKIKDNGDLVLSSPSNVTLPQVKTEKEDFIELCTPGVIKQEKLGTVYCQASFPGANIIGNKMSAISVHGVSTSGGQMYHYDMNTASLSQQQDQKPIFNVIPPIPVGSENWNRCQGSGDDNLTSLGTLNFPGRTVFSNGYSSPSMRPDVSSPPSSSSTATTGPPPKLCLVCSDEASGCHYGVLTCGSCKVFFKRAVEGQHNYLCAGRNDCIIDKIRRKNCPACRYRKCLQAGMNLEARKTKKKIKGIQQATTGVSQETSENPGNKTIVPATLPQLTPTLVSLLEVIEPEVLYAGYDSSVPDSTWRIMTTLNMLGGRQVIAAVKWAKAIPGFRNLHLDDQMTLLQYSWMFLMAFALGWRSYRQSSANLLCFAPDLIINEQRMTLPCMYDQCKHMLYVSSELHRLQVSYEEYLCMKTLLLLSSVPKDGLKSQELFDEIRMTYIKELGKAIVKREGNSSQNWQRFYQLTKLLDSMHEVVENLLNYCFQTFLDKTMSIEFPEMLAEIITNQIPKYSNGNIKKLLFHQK
Sequence of 3',5'-cyclic-AMP phosphodiesterase 4B (Homo sapiens) (Q07343 whole entry, looked up): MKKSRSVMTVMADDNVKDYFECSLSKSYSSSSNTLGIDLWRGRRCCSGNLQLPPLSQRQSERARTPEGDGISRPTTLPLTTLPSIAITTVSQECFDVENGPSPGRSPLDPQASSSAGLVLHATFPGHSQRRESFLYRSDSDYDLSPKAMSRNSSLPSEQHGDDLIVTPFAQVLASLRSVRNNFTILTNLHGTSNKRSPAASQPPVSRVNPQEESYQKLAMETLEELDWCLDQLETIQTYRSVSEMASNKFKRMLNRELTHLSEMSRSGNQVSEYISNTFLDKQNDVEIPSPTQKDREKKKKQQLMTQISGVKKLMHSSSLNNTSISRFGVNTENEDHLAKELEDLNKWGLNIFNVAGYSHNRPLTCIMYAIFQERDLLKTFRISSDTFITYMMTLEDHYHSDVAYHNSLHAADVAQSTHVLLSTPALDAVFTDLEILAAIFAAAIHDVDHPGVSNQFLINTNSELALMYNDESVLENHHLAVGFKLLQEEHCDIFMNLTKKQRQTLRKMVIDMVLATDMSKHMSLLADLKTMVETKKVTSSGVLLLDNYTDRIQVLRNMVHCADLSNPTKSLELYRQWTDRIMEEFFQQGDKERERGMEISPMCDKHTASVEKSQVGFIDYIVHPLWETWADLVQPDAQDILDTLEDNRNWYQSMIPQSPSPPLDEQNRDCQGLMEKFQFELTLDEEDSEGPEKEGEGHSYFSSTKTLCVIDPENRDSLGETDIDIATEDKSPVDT
Sequence of Muscarinic acetylcholine receptor M1 (Rattus norvegicus) (P08482 whole entry, looked up): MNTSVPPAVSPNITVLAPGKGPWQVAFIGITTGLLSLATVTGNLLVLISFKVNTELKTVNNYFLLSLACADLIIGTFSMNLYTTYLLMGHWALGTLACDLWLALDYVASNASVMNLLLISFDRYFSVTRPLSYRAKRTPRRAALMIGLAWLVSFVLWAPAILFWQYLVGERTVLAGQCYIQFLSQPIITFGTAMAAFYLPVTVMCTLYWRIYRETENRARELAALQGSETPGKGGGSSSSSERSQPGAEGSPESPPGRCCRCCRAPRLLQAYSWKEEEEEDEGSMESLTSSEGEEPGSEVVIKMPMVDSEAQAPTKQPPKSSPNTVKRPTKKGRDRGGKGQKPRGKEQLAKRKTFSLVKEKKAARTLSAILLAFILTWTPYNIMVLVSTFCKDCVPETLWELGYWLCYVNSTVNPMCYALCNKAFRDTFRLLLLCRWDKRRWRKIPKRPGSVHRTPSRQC
Sequence of Cytochrome P450 1A2 (Homo sapiens) (P05177 whole entry, looked up): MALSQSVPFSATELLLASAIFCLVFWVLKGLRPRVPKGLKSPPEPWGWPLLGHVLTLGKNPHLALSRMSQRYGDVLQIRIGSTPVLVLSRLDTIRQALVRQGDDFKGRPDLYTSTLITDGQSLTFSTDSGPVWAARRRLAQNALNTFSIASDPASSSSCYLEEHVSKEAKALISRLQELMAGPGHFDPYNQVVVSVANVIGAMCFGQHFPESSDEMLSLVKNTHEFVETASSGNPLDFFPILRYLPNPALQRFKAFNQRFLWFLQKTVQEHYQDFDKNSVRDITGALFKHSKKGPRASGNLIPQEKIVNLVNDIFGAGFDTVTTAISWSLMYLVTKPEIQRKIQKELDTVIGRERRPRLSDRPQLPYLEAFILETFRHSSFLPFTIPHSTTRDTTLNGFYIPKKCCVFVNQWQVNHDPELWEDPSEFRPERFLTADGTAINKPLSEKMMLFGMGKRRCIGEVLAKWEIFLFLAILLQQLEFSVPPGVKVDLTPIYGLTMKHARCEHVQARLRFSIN
Sequence of Cytochrome P450 3A4 (Homo sapiens) (P08684 whole entry, looked up): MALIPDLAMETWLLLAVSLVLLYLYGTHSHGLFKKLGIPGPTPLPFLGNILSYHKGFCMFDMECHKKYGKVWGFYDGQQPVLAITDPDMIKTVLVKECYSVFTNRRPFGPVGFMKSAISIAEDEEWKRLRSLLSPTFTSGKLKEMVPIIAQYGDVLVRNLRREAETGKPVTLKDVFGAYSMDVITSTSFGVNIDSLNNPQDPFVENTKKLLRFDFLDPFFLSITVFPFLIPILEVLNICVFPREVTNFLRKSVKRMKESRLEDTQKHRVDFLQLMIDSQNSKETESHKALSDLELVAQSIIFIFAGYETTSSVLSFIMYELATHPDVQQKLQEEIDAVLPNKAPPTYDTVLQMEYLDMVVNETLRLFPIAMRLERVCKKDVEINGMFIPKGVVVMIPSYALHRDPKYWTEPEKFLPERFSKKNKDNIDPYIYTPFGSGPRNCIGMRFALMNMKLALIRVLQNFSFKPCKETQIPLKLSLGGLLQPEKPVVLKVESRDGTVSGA
Sequence of Pyruvate kinase (Leishmania mexicana) (Q27686 2-499 E452W): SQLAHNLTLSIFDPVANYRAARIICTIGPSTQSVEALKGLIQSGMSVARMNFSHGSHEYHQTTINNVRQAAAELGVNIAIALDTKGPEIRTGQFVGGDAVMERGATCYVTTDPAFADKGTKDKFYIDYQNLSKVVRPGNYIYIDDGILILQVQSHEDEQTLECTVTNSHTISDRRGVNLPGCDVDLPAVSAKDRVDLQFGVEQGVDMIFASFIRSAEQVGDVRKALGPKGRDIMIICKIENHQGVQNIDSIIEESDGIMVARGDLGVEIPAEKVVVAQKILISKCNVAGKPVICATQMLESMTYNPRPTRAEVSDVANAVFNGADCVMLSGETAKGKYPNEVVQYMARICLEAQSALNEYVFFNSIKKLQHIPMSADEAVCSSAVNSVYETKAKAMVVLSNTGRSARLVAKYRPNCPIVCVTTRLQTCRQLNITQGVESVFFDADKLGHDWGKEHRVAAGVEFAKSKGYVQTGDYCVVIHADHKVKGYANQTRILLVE
Sequence of Alpha-galactosidase A (Homo sapiens) (P06280 whole entry, looked up): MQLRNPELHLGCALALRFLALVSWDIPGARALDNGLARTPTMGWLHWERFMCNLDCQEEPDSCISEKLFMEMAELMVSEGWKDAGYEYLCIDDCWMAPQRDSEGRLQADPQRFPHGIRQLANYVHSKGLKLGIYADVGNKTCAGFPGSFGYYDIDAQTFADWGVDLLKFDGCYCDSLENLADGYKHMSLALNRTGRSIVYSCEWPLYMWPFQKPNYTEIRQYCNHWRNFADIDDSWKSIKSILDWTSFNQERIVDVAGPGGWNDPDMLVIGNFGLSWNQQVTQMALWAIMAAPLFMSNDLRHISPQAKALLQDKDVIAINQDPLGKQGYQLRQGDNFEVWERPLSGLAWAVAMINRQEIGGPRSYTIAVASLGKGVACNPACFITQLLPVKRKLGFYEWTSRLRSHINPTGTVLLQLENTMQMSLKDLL
Sequence of Guanine nucleotide-binding protein G(i) subunit alpha-1 (Homo sapiens) (P63096 whole entry, looked up): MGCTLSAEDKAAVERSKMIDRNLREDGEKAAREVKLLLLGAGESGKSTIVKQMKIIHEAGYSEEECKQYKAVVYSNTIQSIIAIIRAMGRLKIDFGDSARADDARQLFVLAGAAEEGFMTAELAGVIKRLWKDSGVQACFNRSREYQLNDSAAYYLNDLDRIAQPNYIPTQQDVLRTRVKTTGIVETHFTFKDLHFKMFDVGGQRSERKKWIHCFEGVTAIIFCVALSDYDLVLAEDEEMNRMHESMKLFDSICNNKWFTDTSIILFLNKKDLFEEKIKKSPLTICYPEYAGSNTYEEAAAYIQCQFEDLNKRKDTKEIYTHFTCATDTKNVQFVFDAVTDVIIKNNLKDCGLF
Sequence of Pyruvate kinase PKM (Homo sapiens) (P14618 whole entry, looked up): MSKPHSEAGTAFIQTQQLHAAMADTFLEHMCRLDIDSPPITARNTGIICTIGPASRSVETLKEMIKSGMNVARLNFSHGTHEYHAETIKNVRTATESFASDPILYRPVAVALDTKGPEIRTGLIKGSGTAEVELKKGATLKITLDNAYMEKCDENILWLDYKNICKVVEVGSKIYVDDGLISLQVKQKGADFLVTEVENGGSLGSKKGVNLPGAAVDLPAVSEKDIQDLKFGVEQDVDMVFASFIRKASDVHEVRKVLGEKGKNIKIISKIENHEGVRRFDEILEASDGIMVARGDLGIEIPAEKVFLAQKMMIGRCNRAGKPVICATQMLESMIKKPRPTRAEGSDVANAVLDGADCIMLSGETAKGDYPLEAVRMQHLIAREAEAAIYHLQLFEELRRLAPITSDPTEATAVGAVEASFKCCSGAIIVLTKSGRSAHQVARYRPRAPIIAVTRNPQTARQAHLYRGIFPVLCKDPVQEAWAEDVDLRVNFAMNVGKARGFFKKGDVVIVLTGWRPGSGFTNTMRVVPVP

In the case of `O=C(O)[C@H]1CCCN(CCC=C(c2ccccc2)c2ccccc2)C1`, the activity change, negative = inhibition was 3.95% [at 38 µM] (inactive) in assay [1], -15.6% [at 38 µM] (inactive) in assay [3] and -4.66% (inactive) in [18]. For the same molecule, the Potency result in [2] is “inactive and 31.6 µM (active)”; in [5], > 46 µM (inactive); in assay [6] it was > 46 µM (inactive); in [10], 7.94 µM (active). Also, the activity, negative = inhibition in [4] is 26.3% [at 38 µM] (inactive). The Potency result in [7], in assay [8], in [9], in assay [12] and in [13] was “inactive” each time. In addition, the molecule was classed as inactive in [11], in assay [14], in assay [15], in assay [16] and in assay [17]. The max response is -22.7% in assay [18] (setting [22]) and -26.7% in [18] (setting [23]).
Turning to `O=c1c(O)c(-c2ccc(O)cc2)oc2ccccc12`, the Potency in assay [19] was 12.6 µM (active). For the same molecule, the Potency entry in [20] and in assay [21] was “inactive” each time. The activity change, negative = inhibition in [18] was 8.84% (inactive). Moreover, the max response in assay [18] (setting [22]) is -12.3%; in assay [18] (setting [23]) it was -1%.
